Drawing on PubChem BioAssay (NCI), this text covers growth for 12 compounds.

Molecules are shown by their SMILES. “And” between values parts separate entries of the source, which are not always exact repeats. Identical values can stand only once. About 83,000 compounds went through this panel and 20% of them were active in at least one assay; those are over-represented in the sample as a whole.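 The endpoint reported here, percent growth, reads 100 for growth as untreated, 0 for no net growth and -100 for all cells dead.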 Unmarked numbers belong to inactive results. The source made the active and inactive calls. The calls were made as follows: active = growth percent below 10; inactive = the rest.

Some test systems named below: NCI-H23 lung; NCI-H226 lung; NCI-H322M lung; HOP-62 NSCLC; NCI-H460 lung; HOP-92 NSCLC; NCI-H522 lung; A549/ATCC NSCLC; 786-0 renal; COLO 205 colon.
What all share (test): NCI-60 one-dose screen, 48 h (100 = growth as untreated, 0 = no growth, -100 = all killed)
Details in all cases: 10 µM unless noted

With `Nc1nc2ccccc2c2c(=O)c3ccc(Cl)cc3sc12`, the growth was 92% with NCI-H23 lung; 98.9% in the experiment with NCI-H226 lung; 103% with NCI-H322M lung; 99.1% in the experiment on HOP-62 NSCLC; 72.7% with NCI-H460 lung; 84.1% in the experiment with HOP-92 NSCLC. The growth with NCI-H522 lung is 94.3%; with A549/ATCC NSCLC it was 94.7%; in the experiment with 786-0 renal, 99.1%; in the experiment on COLO 205 colon, 98.4%.
For `c1cc(NCCCCN2CCOCC2)c2ccc3c(ccc4c(NCCN5CCOCC5)ccnc43)c2n1`, the growth is 70.7% in the experiment with NCI-H23 lung; 79.6% with NCI-H226 lung; 72.9% in the experiment on NCI-H322M lung; 81.5% with HOP-62 NSCLC; 40.8% in the experiment with NCI-H460 lung; 56.8% with HOP-92 NSCLC. For the same compound, the growth was 82.5% with NCI-H522 lung, 75.9% in the experiment with A549/ATCC NSCLC, 79.5% in the experiment with 786-0 renal and 90.5% with COLO 205 colon.
As to `Cn1cc(-c2csc(-c3cn(CCOC(N)=O)c4ccccc34)n2)c2cccnc21`, the growth in the experiment on NCI-H23 lung is 81.2%; with NCI-H226 lung, 86.4%; with NCI-H322M lung it was 90.8%; in the experiment with HOP-62 NSCLC, 74.5%; with NCI-H460 lung it was 82.4%; in the experiment with HOP-92 NSCLC, 83.1%. For the same compound, the growth in the experiment on NCI-H522 lung is 24.2%; in the experiment with A549/ATCC NSCLC it was 67.4%; with 786-0 renal, 87.4%; with COLO 205 colon, 77.6%.
On to `COc1cc(-c2nc3occn3c2-c2ccnc(NCCCNS(=O)(=O)c3ccc(O)cc3)n2)ccc1F`, for which the growth in the experiment with NCI-H23 lung was 92.6%; in the experiment on NCI-H226 lung, 96.8%; in the experiment with NCI-H322M lung, 113%; in the experiment on HOP-62 NSCLC, 95%; with NCI-H460 lung, 102%; with HOP-92 NSCLC, 86.7%. For the same compound, the growth in the experiment with NCI-H522 lung is 72.4%; in the experiment on A549/ATCC NSCLC it was 94.3%; in the experiment with 786-0 renal, 122%; in the experiment on COLO 205 colon it was 45%.
Regarding `COc1cc(/C=C2/C=C(c3ccc(C(C)(C)C)cc3)N(CCc3ccc(S(N)(=O)=O)cc3)C2=O)cc(OC)c1OC`, the growth was 62.3% with NCI-H23 lung; 62.7% in the experiment with NCI-H226 lung; 81.2% in the experiment with NCI-H322M lung; 77% with HOP-62 NSCLC; 35.6% in the experiment on NCI-H460 lung; 23% in the experiment with HOP-92 NSCLC. For the same compound, the growth with NCI-H522 lung is 49.8%; with A549/ATCC NSCLC it was 38.2%; in the experiment with 786-0 renal, 29.7%; with COLO 205 colon it was 34.3%.
Consider `O=C(/C=C/c1ccc(F)cc1)Nc1ncc(Cc2ccc(F)cc2)s1`, for which the growth is 61.5% in the experiment with NCI-H23 lung; 70% with NCI-H226 lung; 41.4% in the experiment on NCI-H322M lung; 39% in the experiment with HOP-62 NSCLC; 17% in the experiment with NCI-H460 lung; 71.5% in the experiment with HOP-92 NSCLC. For the same compound, the growth is 19.1% in the experiment on NCI-H522 lung, 38.1% in the experiment with A549/ATCC NSCLC, 46.7% with 786-0 renal and 23.8% in the experiment with COLO 205 colon.
With `C=C(CNCCO)[C@@H]1CC[C@]2(CO)CC[C@]3(C)[C@H](CC[C@@H]4[C@@]5(C)CCC(NCCc6ccc(O)cc6)C(C)(C)[C@@H]5CC[C@]43C)[C@@H]12` (stereo not given in full), the growth in the experiment on NCI-H23 lung is -63% (active); in the experiment with NCI-H226 lung, -47.6% (active); with NCI-H322M lung, -41% (active); in the experiment on HOP-62 NSCLC, -84.4% (active); with NCI-H460 lung, -80.4% (active); with HOP-92 NSCLC, -66.1% (active). The growth in the experiment on NCI-H522 lung is -79.5% (active); in the experiment with A549/ATCC NSCLC, -71.3% (active); with 786-0 renal, -92.8% (active); with COLO 205 colon, -84.4% (active).
As for `Cc1ccc(-c2nc3nc(-c4ccc(F)cc4)nc(N4CCCNCC4)c3o2)cc1`, the growth is -79.2% (active) in the experiment on NCI-H23 lung; 112% with NCI-H226 lung; -99% (active) with NCI-H322M lung; -62.2% (active) in the experiment on HOP-62 NSCLC; -83.2% (active) in the experiment on NCI-H460 lung; -57.6% (active) in the experiment on HOP-92 NSCLC. Moreover, the growth with NCI-H522 lung is -65.2% (active); in the experiment with A549/ATCC NSCLC, -82.4% (active); in the experiment with 786-0 renal, -86.4% (active); with COLO 205 colon it was -77.6% (active).
For the compound `COc1cccc(C2C(C#N)=C(N)Oc3cc(OCCCCCC[P+](c4ccccc4)(c4ccccc4)c4ccccc4)ccc32)c1` (stereo not given), the growth in the experiment on NCI-H23 lung is -23.1% (active); with NCI-H226 lung, 7.81% (active); in the experiment with NCI-H322M lung, 6.6% (active); in the experiment on HOP-62 NSCLC, -39% (active); in the experiment with NCI-H460 lung, -44.4% (active); with HOP-92 NSCLC it was -51.7% (active). Also, the growth in the experiment on NCI-H522 lung was -10.7% (active); in the experiment on A549/ATCC NSCLC it was 10.2%; in the experiment with 786-0 renal, -46.3% (active); in the experiment with COLO 205 colon, -62.5% (active).
On to `CCN1C(=S)N(CC)C2C1NC(=S)N2/N=C/C=C/c1ccccc1` (stereo not given), for which the growth in the experiment with NCI-H23 lung is 58.5%; in the experiment with NCI-H226 lung, 64.5%; in the experiment with NCI-H322M lung, 51.1%; in the experiment on HOP-62 NSCLC it was 44.4%; in the experiment on NCI-H460 lung, 12.4%; with HOP-92 NSCLC, 62.2%. In addition, the growth in the experiment on NCI-H522 lung was -7.6% (active); with A549/ATCC NSCLC it was 37.6%; in the experiment on 786-0 renal, 40.9%; in the experiment on COLO 205 colon it was 33.4%.
Consider `CC(C)(C)CC(N)=O`, for which the growth with NCI-H23 lung was 100%; in the experiment with NCI-H226 lung, 95.6%; in the experiment with NCI-H322M lung, 108%; with HOP-62 NSCLC it was 89.4%; in the experiment on NCI-H460 lung, 103%; with HOP-92 NSCLC, 104%. Besides, the growth in the experiment with NCI-H522 lung is 111%; with A549/ATCC NSCLC it was 97.6%; with 786-0 renal, 101%; with COLO 205 colon, 109%.
Consider `NNCCc1ccccc1`, for which the growth with NCI-H23 lung is 103% and 88.8%; with NCI-H226 lung it was 93.3% and 75.7%; in the experiment on NCI-H322M lung it was 95.2%; in the experiment with HOP-62 NSCLC it was 104% and 103%; in the experiment on NCI-H460 lung, 115% and 105%; with HOP-92 NSCLC, 83.1% and 102%. Moreover, the growth in the experiment with NCI-H522 lung is 92.1% and 94.1%; in the experiment with A549/ATCC NSCLC, 108% and 90.5%; in the experiment on 786-0 renal, 95.2% and 106%; with COLO 205 colon, 96.5% and 103%.
